Test results reported in PubChem BioAssay (NCI).
Compounds without any hit were thinned out: in the full panel of roughly 83,000, 20% have a hit.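 Plates (96-well) were seeded with cells, treated with compound at one concentration, and incubated for 48 hours before percent growth was determined.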 A number with no mark means an inactive call. Calls of active or inactive are those of the source. How the source made its calls: active means growth percent below 10; inactive means the rest.

Legend:
Test in all cases: NCI-60 one-dose screen, 48 h (100 = growth as untreated, 0 = no growth, -100 = all killed)
Settings in all cases: 10 µM unless noted
SR leukemia = system: SR leukemia
RPMI-8226 leukemia = system: RPMI-8226 leukemia
OVCAR-8 ovarian = system: OVCAR-8 ovarian
OVCAR-5 ovarian = system: OVCAR-5 ovarian
SK-OV-3 ovarian = system: SK-OV-3 ovarian
OVCAR-3 ovarian = system: OVCAR-3 ovarian
NCI/ADR-RES ovarian = system: NCI/ADR-RES ovarian
BT-549 breast = system: BT-549 breast
MDA-MB-435 melanoma = system: MDA-MB-435 melanoma
MCF7 breast = system: MCF7 breast
HCT-116 colon = system: HCT-116 colon
HCC-2998 colon = system: HCC-2998 colon
KM12 colon = system: KM12 colon
IGROV1 ovarian = system: IGROV1 ovarian
T-47D breast = system: T-47D breast
SW-620 colon = system: SW-620 colon
OVCAR-4 ovarian = system: OVCAR-4 ovarian
HS 578T breast = system: HS 578T breast

Structure (SMILES)	growth (SR leukemia)	growth (RPMI-8226 leukemia)	growth (OVCAR-8 ovarian)	growth (OVCAR-5 ovarian) [%]	growth (SK-OV-3 ovarian)	growth (OVCAR-3 ovarian)	growth (NCI/ADR-RES ovarian)	growth (BT-549 breast)	growth (MDA-MB-435 melanoma)	growth (MCF7 breast)	growth (HCT-116 colon)	growth (HCC-2998 colon)	growth (KM12 colon)	growth (IGROV1 ovarian)	growth (T-47D breast)	growth (SW-620 colon)	growth (OVCAR-4 ovarian)	growth (HS 578T breast)
N#CCCCCCCCCCCC#N	118%	94.9%	100%	99.6	109%	125%	98.3%	102%	91.9%	104%	105%	95%	111%	–	–	–	–	–
Oc1ccc(CN(Cc2ccc(C(F)(F)F)cc2)Cc2ccc(O)c3ncccc23)c2cccnc12	3.48% (active)	11.7%	11%	44.5	17.8%	37.5%	6.89% (active)	32.9%	–	13.7%	18%	34.1%	18.8%	20%	20.2%	18.1%	–	–
O=C1CSC(c2ccccc2Cl)N1c1nnc(-c2ccncc2)o1 (stereo unspecified)	96%	86%	103%	94.1	–	–	92.3%	116%	99.6%	–	85.5%	97.9%	105%	89%	–	99.6%	97.8%	109%
CCn1cnc(C[C@H](NC(=O)[C@@H](NC(=O)Nc2cc(C(F)(F)F)cc(C(F)(F)F)c2)C(C)C)C(=O)OC)c1	-35.5% [100 µM] (active)	-52.4% [100 µM] (active)	-81.6% [100 µM] (active)	–	-100% [100 µM] (active)	-89.5% [100 µM] (active)	0.865% [100 µM] (active)	-97.6% [100 µM] (active)	-87.1% [100 µM] (active)	-55.7% [100 µM] (active)	-88.1% [100 µM] (active)	-86.3% [100 µM] (active)	-81.9% [100 µM] (active)	-71.5% [100 µM] (active)	-77.8% [100 µM] (active)	-44.1% [100 µM] (active)	-96.2% [100 µM] (active)	7.39% [100 µM] (active)
CCOC(=O)CSSCC(=O)OCC	88.7%	98.6%	101%	108	102%	110%	110%	110%	99.4%	95.2%	108%	108%	105%	110%	94.4%	111%	–	–
c1ccc(Nc2ccccn2)cc1	80.2%	89.1%	107%	106	105%	116%	109%	98.8%	112%	–	103%	114%	104%	101%	101%	110%	–	106%
COc1cc2cn3c4ccc(O)cc4[nH]c(=O)c3c2cc1OC	-17.5% (active)	-2.13% (active)	0.127% (active)	30	–	-13.9% (active)	24.7%	–	9.28% (active)	-77.9% (active)	-100% (active)	13.1%	-2.22% (active)	-3.23% (active)	–	16.8%	–	-11.2% (active)
O=c1[nH]c2cc(O)ccc2n2cc3c(F)cccc3c12	9.4% (active)	46.2%	24.6%	43.8	-4.03% (active)	30.3%	17.2%	–	-12.2% (active)	-3.3% (active)	19.9%	–	34.7%	16.9%	39.1%	18.7%	–	-26.1% (active)
N#Cc1ccc(NC2c3ccccc3CC2O)cc1 (stereo unspecified)	99.3%	96.3%	122%	113	106%	129%	115%	99.2%	117%	95.8%	101%	105%	112%	116%	103%	–	–	–
CCCCCCCCC/C(=N\NC(=O)c1ccncc1)c1ccc(O)c(O)c1O	6.56% (active)	27.1%	13.8%	48.6	24.3%	–	7.59% (active)	38.8%	53%	21.4%	26.7%	33.3%	–	24.9%	–	43.1%	–	–
O=C1c2cc([N+](=O)[O-])ccc2-c2cc(Cl)c(NC(=O)C(F)(F)F)cc21	98.6%	102%	121%	104	111%	133%	105%	108%	114%	35.8%	104%	104%	114%	110%	85.2%	–	–	–
Oc1ccccc1/C=N/N=C/c1c(O)ccc2ccccc12	55.4%	–	80.6%	102	90.8%	80.5%	92.5%	77.8%	108%	52.7%	83%	91.2%	–	47.9%	63.4%	95%	85.4%	101%
CCOc1ccccc1/C=N\N=C(N/N=C/c1ccccc1OCC)N/N=C/c1ccccc1OCC	15.7%	18.8%	18.4%	–	2.98% (active)	-19.7% (active)	6.36% (active)	31.8%	13.4%	3.52% (active)	13.1%	23.9%	10.7%	21%	16.1%	12.1%	7.81% (active)	–
COc1ccc2c(c1)/C(=C1/S/C(=N/c3nnc(C)s3)NC1=O)C(=O)N2Cc1ccc(Br)cc1	55%	26.6%	38%	–	52.1%	28.7%	32.2%	42.9%	39.3%	35.1%	19.7%	46.1%	27.7%	40.9%	–	44.5%	40.1%	47.8%
